Sampled rows, rich in hits. Any-hit rate of the full collection: about 2.4%.
D2 ag-1: activates the human D2 dopamine receptor | activation, % (no concentration beside the values) | P14416 | AID 624465 | DiscoveRx PathHunter D2 beta-arrestin, luminescence, 90 min; 100% = 57 uM dopamine signal | 360,000 tested, 0.084% active; in the data active means activation above about 40%; inconclusive means between about 15% and that limit
Target sequence (P14416 whole entry, looked up): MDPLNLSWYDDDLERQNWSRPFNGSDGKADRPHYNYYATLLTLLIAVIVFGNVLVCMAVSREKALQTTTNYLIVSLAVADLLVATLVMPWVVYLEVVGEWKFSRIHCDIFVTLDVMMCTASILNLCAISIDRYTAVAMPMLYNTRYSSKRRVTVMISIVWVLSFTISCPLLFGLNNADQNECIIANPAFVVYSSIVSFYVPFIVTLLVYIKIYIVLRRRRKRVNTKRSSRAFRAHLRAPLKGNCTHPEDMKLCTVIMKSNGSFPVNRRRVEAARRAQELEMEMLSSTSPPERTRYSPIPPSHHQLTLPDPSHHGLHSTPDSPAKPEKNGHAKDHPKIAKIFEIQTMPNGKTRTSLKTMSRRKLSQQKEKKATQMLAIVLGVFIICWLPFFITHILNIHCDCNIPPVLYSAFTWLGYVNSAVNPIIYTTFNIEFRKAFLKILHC
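Agonist mode: compounds alone added to overnight-plated D2 PathHunter cells for 90 min at 37 C, with 57 uM final dopamine (EC100) defining full response. Beta-arrestin recruitment detected by chemiluminescent reagent, read after 1 h at ambient temperature.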
D2 PAM-1: positive allosteric modulators of human D2 dopamine receptor; AID 485347; 340,000 tested, 0.34% active; potentiation, % at 10 µM; HEK293 T-REx D2, calcium flux, EC20 dopamine potentiation; P14416;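 active means potentiation over 3 SD above the plate norm, cut at about 30% in these data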; further: 0% is about no effect
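Primary screen. Calcium kinetics in induced HEK293 T-REx D2 cells: compound pre-addition 180 s, EC20 dopamine, 180 s more.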
D2 ag-2: activates the human D2 dopamine receptor; 340,000 tested, 0.53% active; P14416; activation, % at 2 µM; HEK293 T-REx D2 cells, calcium flux agonist mode;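 active means activation over 3 SD above normal in the single-dose calcium agonist read, cut at about 30% in these data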; further: 0% is about no effect
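Tetracycline-induced HEK293 Trex cells with D2 receptor force-coupled to calcium signaling, plated overnight at 30 C and loaded with no-wash calcium dye. Calcium flux read kinetically for 180 s after compound addition; responses flag agonists.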
D2 antag: D2 dopamine receptor (human) antagonism | inhibition, % at 10 µM | 340,000 tested, 2% active | HEK293 TREx D2 cells, calcium flux, dopamine EC80; in the data active means inhibition above about 30%; inactive means below that, where a call was filed; further: 0% is about no effect
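Calcium mobilization kinetics were recorded at 1 s intervals in tetracycline-induced HEK293 T-REx D2 cells, first for 180 s after compound addition and then 180 s after EC80 dopamine.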
D2 PAM-2: human D2 receptor positive allosteric modulation | P14416 | DiscoveRx D2 beta-arrestin cells, luminescence, 90 min; 100% = 57 uM dopamine signal | potentiation, % (concentration not given with the values) | 360,000 tested, 0.23% active; in the data active means potentiation above about 50%; inconclusive means mostly about 30% to 49%
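PathHunter beta-arrestin assay in DiscoveRx D2 cells. Compounds were added with an EC20 of dopamine (50 nM final) for 90 min at 37 deg C. Luminescence was read 1 h after detection reagent, with 57 uM dopamine as the EC100 control.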
The depositor's hits bear a star; ? = inconclusive; . = no result given.

SMILES	D2 ag-1	D2 PAM-1	D2 ag-2	D2 antag	D2 PAM-2
COc1ccc([N+](=O)[O-])cc1NC(=O)CC(c1ccccc1)c1ccccc1	-3	.	.	.	0
CCOC(=O)c1cc(C)n(CC2CCC(C(=O)Nc3ccc(OCC)cc3)CC2)c1C (stereo unspecified)	.	-7	0	.	.
COC(=O)c1c(NS(=O)(=O)c2cccs2)sc2c1CCCC2	-2	9	0	41*	-2
Cc1ccc2nc3cc([N+](=O)[O-])cc([N+](=O)[O-])c3cc2c1	-18	.	0	0	19
O=C1CCC2CN3CCc4c([nH]c5ccccc45)C3CC2C1 (stereo unspecified)	2	.	.	.	-14
Cc1cc(NS(=O)(=O)c2ccc(NC(=O)c3ccc([N+](=O)[O-])s3)cc2)nc(C)n1	12	.	.	.	60*
O=C(NCc1ccc(Cl)cc1)C1CCN(c2cnccn2)CC1	-3	-18	-1	4	-2
CC(C)c1ccc(NC(=O)C2CC3CCC2C3)cc1 (stereo unspecified)	0	-4	0	11	-2
NC(N)=NCCCC(NC(=O)c1ccccc1)C(=O)Nc1ccc([N+](=O)[O-])cc1 (stereo unspecified)	-5	-12	-1	75*	-5
COc1ccc(OCC(=O)Nc2nc(-c3ccc(Br)cc3)ns2)cc1	.	15	4	.	.
CCCCNc1ncnc2c1nnn2C	.	.	-1	.	.
CN1/C(=C\C(=O)c2cccnc2)C(C)(C)c2ccccc21	-2	3	-1	32*	-8
O=c1[nH]c(=O)n(C2CCCO2)cc1F (stereo unspecified)	6	2	-1	32*	-1
CCOc1cccc2sc(N(CCN(C)C)C(=O)c3ccc(Br)s3)nc12	-6	-10	0	33*	-18
O=C(NCCOc1ccccc1)c1ccc2c(c1)S(=O)(=O)c1cc(Cl)ccc1C2=O	7	.	.	.	73*
Cc1cccc(NC(=O)CCNS(=O)(=O)c2cccc3nonc23)c1C	4	-6	0	31*	-1
CC1CCCN(CCCCOc2cccc(Br)c2)C1 (stereo unspecified)	0	-20	0	75*	-32
CC(C)N(c1ccccc1)c1ccc(NC(=O)COC(=O)CCN2C(=O)c3cccc([N+](=O)[O-])c3C2=O)cc1	?	-9	-1	-2	61*
O=c1[nH]c2cc([N+](=O)[O-])ccc2c2cc(Br)ccc12	2	.	.	.	-2
CCCCn1c(NCCC)nc2c1c(=O)[nH]c(=O)n2C	0	40*	-1	2	2
COc1ccc(C(=O)O/N=C(\N)Cc2ccc(Cl)cc2)cc1OC	13	-5	0	13	164*
CCOC(=O)c1ccc(-n2c(CCC(=O)O)ccc2-c2ccccc2)cc1O	.	2	0	.	.
O=C(C1=C[C@@H](c2coc3ccccc3c2=O)C[C@@H](OCCCCO)O1)N1CCOCC1	-4	13	0	62*	-9
CCOC(=O)N1CCN(CCC(=O)Nc2ccccc2OC)CC1	-1	-6	2	50*	-12
COc1cc2c(cc1NC(=O)CSc1nnc(Cc3cccs3)n1C)oc1ccccc12	-2	-1	0	14	-18
SMILES	D2 ag-1	D2 PAM-1	D2 ag-2	D2 antag	D2 PAM-2
Cc1ccc(O)c(C(=O)c2cnc3c(c2)c(C)nn3C)c1	-1	-11	0	1	-5
c1ccc(N2CCN(Cc3nnc(-c4ccc5c(c4)OCO5)o3)CC2)cc1	.	6	.	.	.
CSCCC(NS(=O)(=O)c1ccccc1F)C(=O)N1CCCCCC1 (stereo unspecified)	4	20	0	44*	-6
C=CCOc1ccccc1CN1CCC(Oc2ccc(C(=O)N3CCCCC3)cc2)CC1	-4	-21	0	47*	-46
COc1ccc(NC(=O)C(=O)NCCN2CCN(C(=O)c3ccc(C)cc3)CC2)cc1	0	-22	-2	46*	-22
COc1ccc(Br)cc1S(=O)(=O)n1c([N+](=O)[O-])cnc1C	-3	2	1	34*	-9
CCn1c(=O)cc(SCC(=O)NCCc2cc(OC)ccc2OC)c2ccccc21	.	15	-1	.	.
COc1ccc(C2c3c(oc4ccc(F)cc4c3=O)C(=O)N2Cc2ccc3c(c2)OCO3)cc1 (stereo unspecified)	.	4	1	.	.
COc1ccc(S(=O)(=O)N2CCC(C(=O)NC(C)c3ccccc3)CC2)cc1 (stereo unspecified)	.	4	0	.	.
COc1ccc([N+](=O)[O-])cc1NC(=S)NC(NC(C)=O)C(Cl)(Cl)Cl (stereo unspecified)	-1	-19	0	-9	-27
O=c1c(S(=O)(=O)c2cccc(Cl)c2)cn(Cc2ccccc2)c2cc(N3CCOCC3)c(F)cc12	.	-4	2	.	.
CCOCc1cc(=O)[nH]c(SC)n1	3	-13	-1	30*	-35
CC(CCc1ccccc1)NC(=O)C(=O)Nc1ccccc1 (stereo unspecified)	0	6	0	72*	-12
COc1cccc(NC(=O)CSC2=Nc3ccccc3C3=NC(CCC(=O)NCCc4ccccc4)C(=O)N23)c1 (stereo unspecified)	.	4	0	.	.
CCOc1ccc(NC(=O)NCCn2nnc3cc(S(=O)(=O)N(C)C)ccc32)cc1	.	3	2	.	.
Cn1c(=O)c2c(nc(N/N=C/c3ccco3)n2C)n(C)c1=O	2	-1	0	52*	4
Cc1cc(NC(=O)C2(C)CCN2C(C)C)c2ccccc2n1 (stereo unspecified)	-1	.	.	.	-13
CCCCCCCNC(=O)C1(CC2CC(c3ccc(Cl)cc3)=NO2)CCN(C(=O)c2cc(OCC)c(OCC)c(OCC)c2)CC1 (stereo unspecified)	0	-11	1	44*	-7
CCOC(=O)c1ccccc1NC(=O)Nc1cc2c(cc1N1CCCCC1)n(C)c(=O)n2C	.	1	.	.	.
COc1cccc(OC)c1OCCOCCN1CCN(C)CC1	0	-25	2	68*	-23
O=C(c1ccc(Cl)cc1)c1coc2ccc(O)cc12	-3	0	0	35*	-3
Nn1c(SCC(=O)Nc2ccccc2F)nnc1C1CCCCC1	2	37*	0	-9	-10
COc1ccc(NC(=O)c2ccccc2N(Cc2ccccc2)S(C)(=O)=O)cc1OC	2	37*	0	-5	-2
COc1ccc(OC)c(CNc2ncnc3c2nc2n3CCCC2)c1	.	0	-1	.	.
C/C(Cc1ccccc1)=N\NC(=O)CNC(=O)COc1ccccc1	0	0	0	25	1
CCCc1nc2ccc(NC(=O)c3ccco3)cc2c(=O)n1Cc1ccc(Cl)cc1	-3	45*	0	0	-6
CN1CCN(S(=O)(=O)c2ccc(Oc3ccc(F)cc3Br)nc2)CC1	-1	10	2	5	-1
Cc1cccc(CCN=c2c([N+](=O)[O-])nn(-c3ccccc3)n2O)c1	14	-1	0	-9	6
CCOc1cc(/C=C2\SC(=S)N(Nc3ccccc3)C2=O)ccc1O	-9	9	8	35*	-27

Compound activity as filed in PubChem BioAssay.
